This is a sample that favours compounds with a hit; in the whole collection about 19% have one here.
HT1080-NT tox = kills 2HG-producing HT-1080-NT fibrosarcoma cells; 1.6% of 360,000 active; AID 686970; HT-1080-NT fibrosarcoma viability, CellTiter-Glo ATP luminescence, 48 h; Potency, µM (titrated, usually from 46.1 µM), for the others: at the top dose activity, negative = less viability, actives largely listed as cytotoxic;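 note: NT is the 2HG producing partner of a matched IDH1 knockdown line; potency is the fitted concentration of half-maximal effect; 0% = DMSO-treated cells and -100% = media-only wells without cells; nearly all actives have a fitted effect of over 55% in size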
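Fibrosarcoma NT cells, 750 per well in 5% FBS RPMI, were exposed to compound for 48 hours. Viability: CellTiter-Glo luminescence.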
IL-1B inflam inh = blocks inflammasome-driven IL-1 beta release | 4.7% of 360,000 active | THP-1 LPS/ATP IL-1B secretion, AlphaLISA, 16 h; active compounds read low | activity change, % at 57.5 µM | AID 743279; in the data active = activity change below about -50%; inconclusive = mostly about -30% to -49%
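Secreted IL-1B measured by AlphaLISA bead assay after 16 h compound exposure of THP-1 cells; compounds (final up to 57.5 uM) added 1 h before LPS (250 ng/mL) and ATP (1.25 mM) stimulation; lower signal means less secretion.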
ELG1 DNA repair = blocks ELG1-dependent DNA repair in HEK293T cells. HEK293T ELG1-luciferase reporter, luminescence, 16 h; DNA damage induced by 5-fluorouridine. Potency, µM (highest dose often 46.1 µM), without a hit: at the highest dose activity change, negative = inhibition, usual class: inhibitors. 2.3% of 330,000 active. AID 504467; note: potency is the fitted concentration of half-maximal effect; nearly all actives have a fitted effect of over 55% in size
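HEK293T cells expressing luciferase-tagged ELG1 (2,000/well) received 5-Fluorouridine plus compound or DMSO for 16 hr at 37 °C. Luciferase was read by ONE-Glo luminescence after 30 min at room temperature.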
TDP1 cell noCPT = qHTS for Inhibitors of human tyrosyl-DNA phosphodiesterase 1 (TDP1): qHTS in cells in absence of CPT; DT40 Tdp1-/- hTDP1 cells, no CPT, ATP luminescence, 48 h; 15% of 420,000 active; Potency, µM (doses to about 46.2 µM), for inactives: at the highest dose activity change, negative = growth inhibition, most hits filed as inhibitors; AID 686978, 2013; note: potency is the fitted concentration of half-maximal effect; nearly all actives have a fitted effect of over 55% in size
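Seeded 400 DT40-hTDP1 cells/well (vehicle DMSO, no 20 nM CPT); pinned compounds; ≥48 hr at 37 °C; CellTiter-Glo luminescence as viability measure.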
TDP1 cell CPT = DT40-hTDP1 cell growth loss with CPT | 12% of 420,000 active | chicken DT40 Tdp1-/-;hTDP1 cells + 20 nM CPT, ATP luminescence, 48 h | Potency, µM (highest dose often 46.2 µM), for the others: at the highest dose activity change, negative = growth inhibition, hits mostly inhibitors; note: potency is the fitted concentration of half-maximal effect; nearly all actives have a fitted effect of over 55% in size
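Cell growth measured by CellTiter-Glo luminescence after a minimum 48 h, 37 C compound exposure with 20 nM CPT in Tdp1-knockout DT40 cells stably expressing hTDP1, seeded 400/well; qHTS titration format.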
HT1080 IDH1KD tx = toxicity to HT-1080 IDH1 knockdown cells (counter line); HT-1080 IDH1 knockdown viability, ATP luminescence, 48 h; Potency, µM (doses to about 46.1 µM), for the others: at the top dose activity, negative = toxicity, usual class: cytotoxic; 2% of 360,000 active; AID 686971;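 note: potency is the fitted concentration of half-maximal effect; 0% = DMSO wells and -100% = cell-free medium wells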
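Assay cells: HT-1080 with IDH1 knockdown, 750 per well, RPMI/5% FBS. Exposure: 48 h at 37 °C following 2 h pre-incubation. Read: CellTiter-Glo luminescence; fitted concentration-response, curve class assigned.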
Starred values were filed as active, the others as inactive; i = inactive; ? = inconclusive; . = no result shown; [ ] = remark or other dose. Unless noted, calls come from the whole dose curve; as a rule, active = well fitted curve in the direction sought with a large enough effect; inconclusive = small, poorly fitted or top-dose-only effect, or another doubt; inactive = no such curve, though single readings can be large; an effect the other way counts as inactive or inconclusive. Unless noted, % is set by controls: 0 for no effect and ±100 for the full control effect.

SMILES	HT1080-NT tox	IL-1B inflam inh	ELG1 DNA repair	TDP1 cell noCPT	TDP1 cell CPT	HT1080 IDH1KD tx
Cc1ccccc1CSc1ccc(-c2ccc3c(c2)OCO3)nn1	-10%	-10	?	?	-24%	1%
CSc1nc(-c2ccccc2)c2cc(Cl)ccc2n1	0%	21	-9%	?	21%	11%
C#CCN1C(C)=C(C(=O)OC)C(c2cccc([N+](=O)[O-])c2)C(C(=O)OCC)=C1C (stereo not drawn)	?	?	-13%	?	6%	13%
CCN(CC)c1nc(Nc2ccc([N+](=O)[O-])cc2)nc(N(CC)CC)n1	-1%	-30	?	21µM*	26µM*	3%
COc1cccc(-c2cc(C(F)(F)F)n3ncc(C(=O)NCC4CCCO4)c3n2)c1 (stereo not drawn)	?	19	6.5µM*	23µM*	?	?
Cc1ccccc1OCC(O)CO (stereo not drawn)	.	.	.	3%	10%	.
CCS(=O)(=O)c1nc2ccccc2n1CC(=O)Nc1ccccc1C(=O)OC	.	.	.	-6%	-1%	.
CC1=C(/C=C/C(C)=C/C=C/C(C)=C\CO)C(C)(C)CCC1	.	.	.	?	18µM*	.
Cc1ccc(OC(=O)N(C)C[C@H]2OCc3cn(nn3)CCCC(=O)N([C@H](C)CO)C[C@@H]2C)cc1	-10%	22	.	13%	6%	-8%
Cc1ccccc1NC(=O)Cc1nnc(SCC(=O)NC2CCCC2)n1C	0%	-16	0%	9%	2%	-1%
Cc1cc(C(C)(C)C)cc(C)c1CCNC(=O)c1ccc[n+]([O-])c1	?	-5	?	?	-23%	?
O=C(O)c1ccc(OCC(O)Cn2c3ccccc3c3ccccc32)cc1 (stereo not drawn)	-12%	30	?	-17%	-7%	-16%
COc1ccccc1OC(C)C(=O)Nc1ccccc1C(=O)NCc1cccnc1 (stereo not drawn)	-4%	-4	-13%	-5%	-10%	-4%
CCOC(=O)c1cccc(NC(=O)c2cc3sccc3n2C)c1	-8%	1	?	21µM*	?	?
O=C(CSc1nc2ccccc2c(=O)n1-c1ccc(F)cc1)Nc1ccc(N2CCOCC2)cc1	-1%	102	-21%	-26%	?	0%
CCOC(=O)Oc1c(OC)cc(C(=O)O[C@@H]2C[C@@H]3CN4CCc5c([nH]c6cc(OC)ccc56)[C@H]4C[C@@H]3[C@H](C(=O)OC)[C@H]2OC)cc1OC	15µM*	0	?	13µM*	23µM*	?
Cc1ccccc1CN1CCc2nc(Nc3ccc4c(c3)OCCO4)ncc2C1	.	.	.	21µM*	23µM*	.
Cc1oc(-c2ccccc2Cl)nc1CN1CCCCC1c1cccnc1 (stereo not drawn)	11%	11	-4%	-27%	-18%	4%
Cc1cccc2nc(-c3cccc(NS(=O)(=O)c4ccccc4)c3)cn12	.	.	.	23µM*	?	.
Cc1ccc(NS(=O)(=O)c2ccc(-c3cc(C)no3)cc2)c(Br)c1	.	.	.	8.2µM*	12µM*	.
CS(=O)(=O)Nc1ccccc1C(=O)OCC(=O)N1CCC(c2ccccc2)=N1	2%	-21	0%	-1%	?	9%
Cc1ccc(S(=O)(=O)N2CCC(C(=O)Nc3ccc(N4CCOCC4)cc3)CC2)cc1C	5%	13	-2%	-20%	-2%	10%
COc1cc(C(=O)Nc2ccc(S(=O)(=O)N(C)c3ccccc3)cc2)cc(OC)c1OC	-2%	?	?	?	16µM*	-13%
O=C(NCc1cccnc1)c1csc([C@H]2C[C@H](O)[C@@H](CO)O2)n1	25%	31	.	7%	-7%	11%
COc1ccccc1C1CCN(Cc2cccc(C(=O)N3CCC(O)CC3)c2)CC1	-3%	10	-4%	?	?	-7%
SMILES	HT1080-NT tox	IL-1B inflam inh	ELG1 DNA repair	TDP1 cell noCPT	TDP1 cell CPT	HT1080 IDH1KD tx
C=C1[C@@H](O)CN(Cc2ccc(OC)cc2)S1(=O)=O	.	.	.	18µM*	?	.
CCOC(=O)c1cnc2c(ccc3ccccc32)c1Nc1cccc(Cl)c1	.	.	.	-20%	-5%	.
CCOCCCNC(=O)c1c(NC(=O)c2nc(SCC)ncc2Cl)sc2c1CCCC2	.	.	.	10µM*	?	.
O=C(CCC1N=C2c3ccccc3N=C(SCc3ccc(Cl)cc3)N2C1=O)NCc1ccco1 (stereo not drawn)	-3%	?	-24%	?	?	-20%
Cc1cc([N+](=O)[O-])ccc1NC(=S)NC(=O)C(c1ccccc1)c1ccccc1	?	-2	?	16µM*	?	?
OC(COc1ccccc1)Cn1c2ccccc2c2ccccc21 (stereo not drawn)	?	0	0%	?	?	?
CCOC(=O)C1=C(C)OC(N)=C(C#N)C1c1cccc(C)c1 (stereo not drawn)	2%	5	8%	-1%	0%	2%
Cc1ccc(CNc2nc3cc(-c4ccccc4)sc3c(=O)n2C)c(C)c1	-3%	7	.	-25%	16µM*	0%
COC(=O)c1ccc(CSc2nc3ccc(S(=O)(=O)N4CCOCC4)cc3[nH]2)cc1	2%	?	-9%	?	-26%	11%
O=C(/C=C/[C@H]1O[C@@H](n2ccc(=O)[nH]c2=O)[C@H](O)[C@@H]1O)N1CCN(Cc2ccc(F)cc2)CC1	7%	26	.	9%	6%	6%
Cc1cccc(N(CC(O)Cn2c3ccccc3c3ccccc32)S(=O)(=O)c2ccc(F)cc2)c1 (stereo not drawn)	.	.	.	8.2µM*	21µM*	.
CN(C)S(=O)(=O)N(CC(=O)Nc1ccc2ccccc2c1)c1ccccc1	-29%	4	23µM*	-24%	-4%	-28%
CN1C[C@@H]2[C@@H]3C(=O)N(C)C(=O)[C@@H]3[C@](C)(C1=O)N2C(=O)c1ccccc1	?	28	.	-2%	20%	20%

Screening results as filed in PubChem.
